Source: ChEMBL document CHEMBL5308504, “Tm Shift (DSF) assay results for EUbOPEN Chemogenomics Library” (2023)
“And” between values parts separate entries of the source, which are not always exact repeats. Equal entries are not always repeated. Numbered stars: 1 amine (or outer) side, 2 acyl side, 3 side chain; on linkers, the order of the positions; unused ones are H or OH. Bridge positions count the residues as written; N and C are the ends. Square brackets hold non-standard residues; d marks the D form. Peptide text beside a SMILES is read from it. I, II: the chains in the order shown. Hexamethylenediamine = C(CCCN[*:2])CCN[*:1]; Dip = N[C@H](C(=O)O)C(c1ccccc1)c1ccccc1; Chg = N[C@H](C(=O)O)C1CCCCC1; NMeA = CN[C@@H](C)C(=O)O

Columns and labels:
[1] = target: Bromodomain-containing protein 4 (Homo sapiens) (UniProt O60885); conditions: Compound concentration 20.0 uM, Protein concentration 2.0 uM, Result type QC Liability
[2] = target: T1, Transcription intermediary factor 1-alpha (Homo sapiens) (UniProt O15164); conditions: Compound concentration 20.0 uM, Protein concentration 2.0 uM, Result type QC Liability
T1 sequence (whole entry): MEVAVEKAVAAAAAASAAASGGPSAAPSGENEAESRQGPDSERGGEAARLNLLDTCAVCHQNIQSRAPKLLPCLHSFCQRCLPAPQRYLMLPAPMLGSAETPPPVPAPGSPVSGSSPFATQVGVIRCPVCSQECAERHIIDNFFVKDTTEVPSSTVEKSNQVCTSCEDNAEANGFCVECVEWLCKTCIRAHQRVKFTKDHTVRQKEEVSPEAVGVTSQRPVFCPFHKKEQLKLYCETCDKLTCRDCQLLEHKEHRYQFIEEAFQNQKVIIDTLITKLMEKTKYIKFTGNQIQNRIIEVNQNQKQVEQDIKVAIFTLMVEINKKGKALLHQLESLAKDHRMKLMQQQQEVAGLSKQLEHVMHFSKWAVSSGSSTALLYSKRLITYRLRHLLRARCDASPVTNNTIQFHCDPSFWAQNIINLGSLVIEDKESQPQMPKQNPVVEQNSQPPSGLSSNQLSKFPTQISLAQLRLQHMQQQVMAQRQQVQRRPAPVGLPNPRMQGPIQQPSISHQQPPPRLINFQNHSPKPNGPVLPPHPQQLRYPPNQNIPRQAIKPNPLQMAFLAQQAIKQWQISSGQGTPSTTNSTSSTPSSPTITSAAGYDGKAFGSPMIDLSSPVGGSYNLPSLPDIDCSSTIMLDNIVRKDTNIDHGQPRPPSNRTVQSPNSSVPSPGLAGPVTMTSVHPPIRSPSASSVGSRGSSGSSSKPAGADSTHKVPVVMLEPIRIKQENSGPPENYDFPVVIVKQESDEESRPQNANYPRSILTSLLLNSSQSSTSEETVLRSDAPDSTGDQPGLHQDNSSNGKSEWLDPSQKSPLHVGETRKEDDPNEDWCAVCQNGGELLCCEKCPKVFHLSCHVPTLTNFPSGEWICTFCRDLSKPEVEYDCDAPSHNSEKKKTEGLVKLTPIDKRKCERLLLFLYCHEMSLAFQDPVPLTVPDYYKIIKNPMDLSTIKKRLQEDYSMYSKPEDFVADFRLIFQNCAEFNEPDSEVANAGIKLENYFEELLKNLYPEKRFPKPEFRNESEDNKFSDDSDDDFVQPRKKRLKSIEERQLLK

SMILES	ΔTm [1]	ΔTm [2]
CCOC(=O)C1Cc2ccccc2CN1C(=O)c1ccc(SC)s1 (stereo not given)	-2.7 °C	-3.41 °C
CCCS(=O)(=O)N[C@H]1C[C@@H](N(C)c2ncnc3[nH]ccc23)C1	-0.54 °C	-3.66 °C
CN(C)[C@H]1CCc2nc(NC(=O)c3cccc(Cn4cc(-c5ccc(C#N)cc5)cn4)c3)sc2C1	-1.88 °C	-2.75 °C
Cc1nc2ccc(Cl)cc2c(-c2ccccc2)c1CC(=O)O	-0.84 °C	0.64 °C
CC1(C)CCC(CN2CCN(c3ccc(C(=O)NS(=O)(=O)c4ccc(NCC5CCOCC5)c([N+](=O)[O-])c4)c(Oc4cnc5[nH]ccc5c4)c3)CC2)=C(c2ccc(Cl)cc2)C1	-1.82 °C	-1.45 °C
COc1cc(-c2cncc(-c3ccc(N4CCN(C(C)C)CC4)cc3)c2C)cc(F)c1C(=O)N1CCCC1	-3.15 °C	-3.48 °C
O=C1CN(c2ccccc2F)C(NCCN2CCOCC2)=C1c1nc2cc(Br)ccc2c(=O)[nH]1	-12.3 °C	0.25 °C
Cc1nc2ccc(Oc3ccc(F)cc3)cc2c(=O)n1C[C@H]1CCCN(C(C)C)C1	0.67 °C	0.18 °C
Cc1cc(-c2ccnc(Nc3cnn(C)c3)n2)ccc1CNC(=O)N1CC(OC(C)C)C1	-2.36 °C	0.22 °C
CN[C@@H](C)C(=O)N[C@H](C(=O)N1CCC[C@H]1C(=O)N[C@H](C(=O)NCCCCCCNC(=O)[C@@H](NC(=O)[C@@H]1CCCN1C(=O)[C@@H](NC(=O)[C@H](C)NC)C1CCCCC1)C(c1ccccc1)c1ccccc1)C(c1ccccc1)c1ccccc1)C1CCCCC1 (I: H-[NMeA][Chg]P[Dip] / II: H-[NMeA][Chg]P[Dip]; linker I:C-II:C via Hexamethylenediamine)	-4.77 °C	-4.59 °C
CC1CN(CC(=O)N2CC(C)(C)c3nc(CO)c(Cc4ccc(F)cc4)cc32)C(CN2CCOCC2C)CN1 (stereo not given)	-2.32 °C	-3.23 °C
Nc1ncc2c(n1)-c1c([nH]c3ccc(C4=CCOCC4)cc13)CCC2	-0.2 °C	0.27 °C
CN(C)[C@H]1CC[C@H](Nc2ncc3ncnc(Nc4ccc(F)c(Cl)c4)c3n2)CC1	-0.7 °C	-1.12 °C
CN(C)C(=O)c1sc2nc(N3CCC(S(C)(=O)=O)CC3)cc(C(F)(F)F)c2c1N	-3.42 °C and 1.01 °C	0.17 °C and 0.19 °C
COc1ccc2c(O[C@@H]3C[C@H]4C(=O)N[C@]5(C(=O)NS(=O)(=O)C6(C)CC6)CC5/C=C\CCCCC[C@H](NC(=O)c5ccn(C)n5)C(=O)N4C3)cc(OC(C)C)nc2c1C (stereo not given in full)	1.29 °C	0.91 °C
Cc1cnc(-c2cnc(NCCNc3ccc(C#N)cn3)nc2-c2ccc(Cl)cc2Cl)[nH]1	-2.28 °C	-0.78 °C
C[C@@H]1Cc2c([nH]c3ccccc23)[C@@H](c2c(F)cc(/C=C/C(=O)O)cc2F)N1CC(C)(C)F	0.36 °C	-0.62 °C
CC(C)(C[C@H]1CN(S(=O)(=O)c2cccc(C(F)(F)F)c2)c2cc(-c3cc(F)cc(OC(F)F)c3)ccc2O1)C(=O)O	-6.18 °C	-2.16 °C
NCCCc1c(C(=O)O)[nH]c2ccc(C(=O)Nc3ccccc3)cc12	-2.73 °C	-4.02 °C
COCc1c(-c2cc3cc(C)cc(OC)c3s2)c2c(N)ncnn2c1CN[C@@H]1CCNC1=O	1.53 °C	0.22 °C
COc1cc2nc(C)nc(NC3(c4ccccc4)CC3)c2cc1OC	-0.74 °C	0.43 °C
COc1ccccc1[C@@H]1CNCCC12CCN(C(=O)[C@](OC)(c1ccccc1)C(F)(F)F)CC2	-0.33 °C	0.2 °C
COc1cc(-c2cncc(-c3ccc(N4CCN(C(C)C)CC4)cc3)c2C)cc(F)c1C(N)=O	-2.5 °C	-3.06 °C
CCCCc1oc2ccccc2c1C(=O)c1cc(I)c(OCCN(CC)CC)c(I)c1	-4.02 °C	-4.38 °C

SMILES	ΔTm [1]	ΔTm [2]
Clc1ccccc1C(c1ccccc1)(c1ccccc1)n1ccnc1	-5.6 °C	-5.38 °C
Cc1cc(SCc2sc(-c3ccc(C(F)(F)F)cc3)nc2C)ccc1OCC(=O)O	-3.91 °C	-2.79 °C
Cc1csc(S(=O)(=O)N(CC(C)C)c2cc3c(cc2OCc2ccc(C(=O)O)cc2)CCC3)n1	-0.64 °C	-0.15 °C
CC(C)(O)CNC(=O)N1C(=O)N(c2cccc(C(F)(F)F)c2)C2=C(C(=O)CC2)[C@H]1c1ccc(C#N)cc1	0.34 °C	0.22 °C
Cn1c(C(=O)N[C@@H](CO)c2ccc(C(=O)O)cc2)cc2cc(Cl)ccc21	0.27 °C	0.31 °C
CC(=O)c1c(C)c2cnc(Nc3ccc(N4CCNCC4)cn3)nc2n(C2CCCC2)c1=O	-1.52 °C and 0.07 °C	-1.97 °C and -2.09 °C
COc1c(-c2cn(C3CCC(=O)NC3=O)nn2)csc1C(=O)N1CCCC1 (stereo not given)	-0.9 °C	-2.25 °C
NC(=O)OC[C@H](NC(=O)Cn1nc(-c2ccc(Cl)cc2)n(C[C@H](O)C(F)(F)F)c1=O)c1cccc(C(F)(F)F)c1	0.39 °C	0.59 °C
CCN1CCN(Cc2ccc(Nc3ncc(F)c(-c4cc(F)c5nc(C)n(C(C)C)c5c4)n3)nc2)CC1	-1.43 °C	-2.28 °C
Cc1cc(NC(=O)c2cccc(NC(=O)/C=C/CN(C)C)c2)ccc1Nc1nccc(-c2cccnc2)n1	-1.31 °C	-1.44 °C
Cn1c(C2(NC(=O)c3ccc(NCC4CCCCC4)nc3)CCC2)nc2ccc(/C=C/C(=O)O)cc21	0.73 °C	0.39 °C
Cc1cccc(-c2[nH]c(CNc3ccccc3F)nc2-c2ccc3ncnn3c2)n1	-1.53 °C	-2.12 °C
CCN1C(=O)/C(=C(\NC2CCN(C)CC2)c2ccc3c(c2)OCO3)c2cc(C(C)=O)ccc21	-12 °C	0.3 °C
Clc1ccc(-c2nc3sccn3c2/C=N/OCc2ccc(Cl)c(Cl)c2)cc1	-1.58 °C	-1.95 °C
CNC(=O)c1nnc(NC(=O)C2CC2)cc1Nc1cccc(-c2ncn(C)n2)c1OC	-2.45 °C	-4.06 °C
Cc1nn(-c2ccccc2)c(Nc2ccccc2C(=O)O)c1-c1cc2nccnc2c(F)c1F	-1.68 °C	0.83 °C
CC(C)(C#Cc1ccc(NC(=O)COc2ccccc2C(=O)c2ccccc2)c(Cl)c1)C(=O)O	0.63 °C	0.79 °C
COC(=O)c1ccc2c(c1)NC(=O)/C2=C(\Nc1ccc(-c2nccn2C)cc1)c1ccccc1	-1.87 °C	-3.33 °C
C=C1/C(=C\C=C2/CCC[C@]3(C)[C@@H]([C@H](C)CCCC(C)(C)O)CC[C@@H]23)C[C@@H](O)C[C@@H]1O	-7.29 °C	-4.59 °C
CC(C)(C)OC(=O)CN1C(=O)c2c(OCC(=O)O)cccc2Oc2ccc(C(F)(F)F)cc21	0 °C	0.32 °C
CN1C(=O)[C@@H](NC(=O)c2cc(Cc3ccccc3)on2)COc2ccccc21	-1.02 °C	-3.21 °C
N#Cc1ccc(COc2ccc(Br)cc2CNCCO)cn1	-0.82 °C	-0.53 °C
N=C(N)NCCC[C@H](NC(=O)CC1(CC(=O)N2CCN(C3c4ccccc4NC(=O)c4ccccc43)CC2)CCCC1)C(=O)NCCn1c(=O)n(-c2ccccc2)n(-c2ccccc2)c1=O (stereo not given in full)	0.44 °C	-2.38 °C
COc1cc(OC)cc(-c2cc3cnc(N)nc3nc2NC(=O)NC(C)(C)C)c1	-2.72 °C and 0.27 °C	-2.2 °C and -1.8 °C

SMILES	ΔTm [1]	ΔTm [2]
Cc1nc2ccccc2c(-c2ccc3c4c(ccnc24)CCO3)c1[C@H](OC(C)(C)C)C(=O)O	-1.5 °C	0.24 °C
O=C(CCCN1CCC(O)(c2ccc(Cl)cc2)CC1)c1ccc(F)cc1	-3.1 °C	-2.64 °C
CNC(=O)COc1cc2cc(Nc3nc(N4C[C@H](C)C[C@H](C)C4)ncc3Cl)ccc2n(C)c1=O	-0.33 °C	0.23 °C
O=C(Nc1cccc(Nc2nccc(Nc3cccc(C(F)(F)F)c3)n2)c1)C1CC1	1.77 °C	1.03 °C
COCCN(C)c1ccc(NC(=O)/C=C(\C)c2ccc3ccccc3c2)c(C(=O)O)c1	-1.96 °C	-0.91 °C
Nc1ncc2c(n1)-c1c([nH]c3ccc(C4CC4)cc13)CCCC2	-1.04 °C	-1.92 °C
Cc1ncc(C(=O)Nc2cc(C(C)(C)C)on2)cc1-n1cc(-c2cnn(C)c2C)nn1	-3.35 °C	-3.56 °C
CCCCc1c(-c2ccccc2)nc(N)nc1-c1ccc(OCc2ccccc2)c(F)c1F	-11.4 °C	-1.94 °C
Cc1nc2cccnc2n2c(-c3cc(C(C)(C)O)ncc3Cl)nnc12	-1.96 °C	-2.03 °C
CCOc1cc(CC(=O)N[C@@H](CC(C)C)c2ccccc2N2CCCCC2)ccc1C(=O)O	-0.4 °C	-1.24 °C
CCCS(=O)(=O)Nc1ccc(F)c(Nc2ncnc3cnc(-n4cnc(C)c4)nc23)c1F	-2.57 °C	-1.9 °C
CC(C)C(=O)N1CCC(c2cn(C)c3ncc(NC(=O)c4cccc(C#N)c4)c(C(F)(F)F)c23)CC1	-2.27 °C	-2.5 °C
CCc1c(-c2ccc3[nH]ncc3c2)cnc(N)c1-c1ccc(O)cc1	-1.17 °C	-2.74 °C
CN1C(=O)c2c(nn(Cc3ccc(-c4cccc(F)n4)cc3)c2Nc2ccccc2)N2C1=N[C@@H]1CCC[C@@H]12	1.34 °C	0.8 °C
CN(c1ccc(C(F)(F)F)cc1)S(=O)(=O)c1ccc(C(=O)Nc2nc(-c3ccccn3)cs2)cc1	6.63 °C	18.6 °C
C[C@@H]1CN(CC(=O)N2CC(C)(C)c3nc(CO)c(Cc4ccc(F)cc4)cc32)[C@@H](CN2CCOC[C@H]2C)CN1	-1.96 °C	-0.43 °C
Cn1cnc(Cn2ccc3ccc(CNCc4[nH]c5ccccc5c4[C@H]4NC(=O)c5ccc(O)cc54)cc32)c1	0.36 °C	0.2 °C
Cn1cc(-c2ccc(N(C(=O)NCc3ccccc3)[C@H]3CC[C@H](Nc4ccc(C#N)cn4)CC3)cc2)ccc1=O	-0.82 °C	-1.6 °C
Cn1cc(-c2ccc(-c3cncc(Cl)c3N3CCC4(CCNC4=O)CC3)cc2)cn1	0.07 °C	-2 °C
CC(C)N(C(=O)C1CCOCC1)c1cc(F)c(Oc2ncc(Cn3nccn3)cc2C(F)(F)F)cc1C(=O)O	-3.14 °C	0.13 °C
COCCc1ccc(-c2c(C)nc3c(N4CCOCC4)ccnn23)cn1	-1.01 °C	-1.13 °C
CC1(C)Cc2nc(C3CCCC3)c([C@@H](F)c3ccc(C(F)(F)F)cc3)c(C3CCCCC3)c2[C@@H](O)C1	0.17 °C	0.34 °C
